# According to PubChem BioAssay (NCATS):
# Records with an inconclusive call do not appear. The source made the active and inactive calls. Calls come from the whole dose curve; as a rule, active = well fitted cell-killing curve with a large enough effect; inconclusive = small, poorly fitted or top-dose-only effect; inactive = no such curve, though single readings can be large or run the other way.
# Assay: qHTS of pediatric cancer cell lines to identify multiple opportunities for drug repurposing: Primary screen for Saos-2 cells (AID 1347097); note: nearly all actives have a fitted effect of over 40% in size
# Details: Saos-2 viability, CellTiter-Glo ATP luminescence, 48 h; series mostly up to 46 µM
# Procedure, shortened: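 ATP-based luminescence (CellTiter-Glo) quantifies viability after a 48-hour exposure. Compounds are dosed across 8 or 11 final concentrations; DMSO and 2.3 µM bortezomib serve as controls.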
# % is set by controls: 0 for no effect and ±100 for the full control effect; potency is the fitted concentration of half-maximal effect.
Structure (SMILES),Potency,"activity change, negative = cytotoxic"
CCN1CCN(Cc2ccc(-c3cc4c(N[C@H](C)c5ccccc5)ncnc4[nH]3)cc2)CC1,0.209 µM (active),–
CCc1c2c(nc3ccc(O)cc13)-c1cc3c(c(=O)n1C2)COC(=O)[C@]3(O)CC,0.0187 µM (active),–
CNC(=O)c1ccc(N2C(=S)N(c3cnc(C#N)c(C(F)(F)F)c3)C(=O)C23CCC3)cc1F,inactive,–
Cc1ccc(C(=O)Nc2cccc(C(F)(F)F)c2)cc1-c1ccc2nc(NCCN3CCOCC3)ncc2c1,5.9 µM (active),–
CN1CCN(c2ccc3nc(-c4c(N)c5c(F)cccc5[nH]c4=O)[nH]c3c2)CC1,5.9 µM (active),–
Clc1cccc(-c2nnnn2Cc2cccnc2)c1Cl,inactive,–
COc1cc(C)c(Sc2cnc(NC(=O)c3ccc(CNC(C)C(C)C)cc3)s2)cc1C(=O)N1CCN(C(C)=O)CC1 (stereo unspecified),inactive,–
CN1CCN(Cc2ccc(NC(=O)Nc3ccc(Oc4cc(NC(=O)C5CC5)ncn4)cc3)cc2C(F)(F)F)CC1,0.59 µM (active),–
CC(C)c1ccccc1Cc1cc(C(=O)Nc2ccc(S(=O)(=O)c3ccccc3C(C)(C)C)cc2)c(O)c(O)c1O,26.4 µM (active),–
O=C(c1cncc(Br)c1)N1CCC(N2CCCC2)CC1,inactive,–
CNC(=O)c1ccccc1Nc1nc(Nc2ccc(N3CCOCC3)cc2OC)ncc1Cl,1.18 µM (active),–
COc1ccc(CC2c3cc(OC)c(OC)cc3CC[N+]2(C)CCC(=O)OCCCCCOC(=O)CC[N+]2(C)CCc3cc(OC)c(OC)cc3C2Cc2ccc(OC)c(OC)c2)cc1OC (stereo unspecified),–,4.71% [at 9.22 µM] (inactive)
Cc1ccc2nc(NC(=O)CSc3nc4c(c(=O)n3-c3ccccc3)SCC4)sc2c1,14.8 µM (active),–
CC(C)(O)CCc1ccc(OCc2cc(-c3cccc(OC(F)F)c3)c3ncccc3c2)cc1,inactive,–
Cc1cn(-c2cc(NC(=O)c3ccc(C)c(Nc4nccc(-c5cccnc5)n4)c3)cc(C(F)(F)F)c2)cn1,inactive,–
COC(=O)c1ccc2c(C(=Nc3ccc(N(C)C(=O)CN4CCN(C)CC4)cc3)c3ccccc3)c(O)[nH]c2c1,9.35 µM (active),–
C1=CCOCc2cc(ccc2OCCN2CCCC2)Nc2nccc(n2)-c2cccc(c2)OCC1,5.26 µM (active),–
CCOc1cc2ncc(C#N)c(Nc3ccc(F)c(Cl)c3)c2cc1NC(=O)C=CCN(C)C,2.96 µM (active),–
CCS(=O)(=O)c1cccc(-c2cc(C(=O)NC3CCN(C)CC3)c(C)c3[nH]c4ncc(C)cc4c23)c1,0.935 µM (active),–
C#Cc1cccc(Nc2ncnc3cc(OC)c(OCCCCCCC(=O)NO)cc23)c1,0.209 µM (active),–
CC(C)c1ccc(Cn2ccc3c4c(N)nc(NC5CC5)nc4ccc32)cc1,4.69 µM (active),–
Cc1ccc(S(=O)(=O)Nc2cc(Cl)ccc2C(=O)Nc2nc(-c3ccccc3)cs2)cc1,14.8 µM (active),–
COc1ccc(CC2SC(=O)NC2=O)cc1C(=O)NCc1ccc(C(F)(F)F)cc1 (stereo unspecified),inactive,–
CC[C@@]1(O)C(=O)OCc2c1cc1n(c2=O)Cc2cc3cc(O)ccc3nc2-1,0.0662 µM (active),–
C=CC(=O)Nc1cc2c(Nc3ccc(F)c(Cl)c3)ncnc2cc1C#CC(C)(C)N1CCN(C)CC1,4.18 µM (active),–
Cc1cc(N2CCOCC2)cc2[nH]c(-c3c(NC[C@@H](O)c4cccc(Cl)c4)cc[nH]c3=O)nc12,0.0833 µM (active),–
O=C(C=Cc1cccc(S(=O)(=O)Nc2ccccc2)c1)NO,6.79 µM (active),–
CNC(=O)c1cc(Oc2ccc(NC(=O)Nc3cc(C(C)(C)C)nn3-c3ccc4ncccc4c3)c(F)c2)ccn1,16.6 µM (active),–

# Assay: qHTS of pediatric cancer cell lines to identify multiple opportunities for drug repurposing: Primary screen for SK-N-SH cells (AID 1347098); note: nearly all actives have a fitted effect of over 65% in size;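 for activity change, negative = cytotoxic: DMSO served as neutral control and bortezomib at 2.3 µM as positive control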
# Details: SK-N-SH viability, CellTiter-Glo luminescence, 48 h; series mostly up to 57 µM
# Procedure, shortened: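 Cells (500-1,000/well) rested 5 h, then received compounds for 48 h; metabolically active cells were measured by CellTiter-Glo luminescence. Final concentrations spanned up to 46 µM (MIPE, 11-point) or 0.59 nM-46 µM (NPC, 8-point) in primary screens, 11-point in follow-ups.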
Structure (SMILES),Potency,"activity change, negative = cytotoxic"
CCN1CCN(Cc2ccc(-c3cc4c(N[C@H](C)c5ccccc5)ncnc4[nH]3)cc2)CC1,21.5 µM (active),–
CCc1c2c(nc3ccc(O)cc13)-c1cc3c(c(=O)n1C2)COC(=O)[C@]3(O)CC,0.152 µM (active),–
CNC(=O)c1ccc(N2C(=S)N(c3cnc(C#N)c(C(F)(F)F)c3)C(=O)C23CCC3)cc1F,1.21 µM (active),–
Cc1ccc(C(=O)Nc2cccc(C(F)(F)F)c2)cc1-c1ccc2nc(NCCN3CCOCC3)ncc2c1,9.61 µM (active),–
CCc1cc2c(cc1N1CCC(N3CCOCC3)CC1)C(C)(C)c1[nH]c3cc(C#N)ccc3c1C2=O,inactive,–
CN1CCN(c2ccc3nc(-c4c(N)c5c(F)cccc5[nH]c4=O)[nH]c3c2)CC1,15.2 µM (active),–
Clc1cccc(-c2nnnn2Cc2cccnc2)c1Cl,inactive,–
COc1cc(C)c(Sc2cnc(NC(=O)c3ccc(CNC(C)C(C)C)cc3)s2)cc1C(=O)N1CCN(C(C)=O)CC1 (stereo unspecified),12.1 µM (active),–
CN1CCN(Cc2ccc(NC(=O)Nc3ccc(Oc4cc(NC(=O)C5CC5)ncn4)cc3)cc2C(F)(F)F)CC1,0.764 µM (active),–
O=C(c1cncc(Br)c1)N1CCC(N2CCCC2)CC1,inactive,–
CNC(=O)c1ccccc1Nc1nc(Nc2ccc(N3CCOCC3)cc2OC)ncc1Cl,6.07 µM (active),–
COc1ccc(CC2c3cc(OC)c(OC)cc3CC[N+]2(C)CCC(=O)OCCCCCOC(=O)CC[N+]2(C)CCc3cc(OC)c(OC)cc3C2Cc2ccc(OC)c(OC)c2)cc1OC (stereo unspecified),–,-0.106% [at 11.4 µM] (inactive)
O=C(O)c1ccc2c(c1)nc(Nc1cccc(Cl)c1)c1ccncc12,12.1 µM (active),–
Cc1cn(-c2cc(NC(=O)c3ccc(C)c(Nc4nccc(-c5cccnc5)n4)c3)cc(C(F)(F)F)c2)cn1,inactive,–
COC(=O)c1ccc2c(C(=Nc3ccc(N(C)C(=O)CN4CCN(C)CC4)cc3)c3ccccc3)c(O)[nH]c2c1,6.07 µM (active),–
C1=CCOCc2cc(ccc2OCCN2CCCC2)Nc2nccc(n2)-c2cccc(c2)OCC1,7.64 µM (active),–
CCOc1cc2ncc(C#N)c(Nc3ccc(F)c(Cl)c3)c2cc1NC(=O)C=CCN(C)C,0.341 µM (active),–
CC(C)(C)c1cc(C(C)(C)C)c(NC(=O)c2c[nH]c3ccccc3c2=O)cc1O,inactive,–
CCS(=O)(=O)c1cccc(-c2cc(C(=O)NC3CCN(C)CC3)c(C)c3[nH]c4ncc(C)cc4c23)c1,6.81 µM (active),–
C#Cc1cccc(Nc2ncnc3cc(OC)c(OCCCCCCC(=O)NO)cc23)c1,0.121 µM (active),–
CC(C)c1ccc(Cn2ccc3c4c(N)nc(NC5CC5)nc4ccc32)cc1,21.5 µM (active),–
Cc1ccc(S(=O)(=O)Nc2cc(Cl)ccc2C(=O)Nc2nc(-c3ccccc3)cs2)cc1,inactive,–
COc1ccc(CC2SC(=O)NC2=O)cc1C(=O)NCc1ccc(C(F)(F)F)cc1 (stereo unspecified),inactive,–
CC[C@@]1(O)C(=O)OCc2c1cc1n(c2=O)Cc2cc3cc(O)ccc3nc2-1,0.429 µM (active),–
C=CC(=O)Nc1cc2c(Nc3ccc(F)c(Cl)c3)ncnc2cc1C#CC(C)(C)N1CCN(C)CC1,3.83 µM (active),–
Cc1cc(N2CCOCC2)cc2[nH]c(-c3c(NC[C@@H](O)c4cccc(Cl)c4)cc[nH]c3=O)nc12,0.215 µM (active),–
O=C(C=Cc1cccc(S(=O)(=O)Nc2ccccc2)c1)NO,6.22 µM (active),–
CNC(=O)c1cc(Oc2ccc(NC(=O)Nc3cc(C(C)(C)C)nn3-c3ccc4ncccc4c3)c(F)c2)ccn1,19.2 µM (active),–
